Source: PubChem BioAssay

System: XIP peptide (Xip251-270)
Experiment: compounds binding XIP fragment 251-270 – biochemical, small-molecule microarray, fluorescence 635/667 nm, 0.5 µg/mL protein, primary screen (AID 1183)
Conditions: fluorescence 635 nm, higher = more signal

Row | SMILES | composite z-score
1 | Cc1cc(C)c(C(O)C2C=CC3C(=O)N(c4ccccc4)C(=O)C3N2Nc2ccc(C#N)cc2)c(C)c1 (configuration not stated) | 0.432
2 | COCCOC(=O)N1C(=O)[C@@]2(c3cc(C#CCNC(N)=O)ccc31)[C@H](c1ccc(OCCO)cc1)N1[C@H](c3ccccc3)[C@H](c3ccccc3)OC(=O)[C@H]1[C@@H]2C(=O)N1CCc2cc(OC)c(OC)cc2C1 | 0.229
3 | Cc1ccc(S[C@]2(C(=O)NCC(C)C)CC(=O)N(Cc3ccccc3)[C@@H]2c2ccc(CO)cc2I)cc1 | 0.292
4 | C=CC(=C)C1=CCO[C@@H]1[C@H]1CCCN1S(=O)(=O)c1ccccc1[N+](=O)[O-] | 0.281
5 | COCC(=C=CC[C@@H](O)c1ccc(CO)o1)CCO | 0.344
6 | [N-]=[N+]=Nc1ccccc1C[C@]1(C(=O)NCCN2CCOCC2)N=C(c2ccc(OCCCO)cc2)O[C@H]1c1ccccc1 | 0.902
7 | COc1ccc(C(=O)Nc2cccc(CN3C(=O)[C@]4(O[C@H](CC(=O)N5CCC[C@H]5CO)[C@@H]([Si](C)(C)c5ccc(OC)cc5)[C@@H]4C)c4ccccc43)c2)cc1 | 0.687
8 | CCCCCN1CC=CC23O[C@@H]4/C=C\CCC(C)OC(=O)C4[C@H]2C(=O)N(CCCCCO)[C@@H]3C1=O (some centres not stated) | 0.0185
9 | CCCCCN1CC=CC23O[C@@H]4C=CCOC(=O)[C@@H]4[C@H]2C(=O)N(CCCO)[C@@H]3C1=O (some centres not stated) | 0.747
10 | O=C1O[C@H](c2ccccc2)[C@H](c2ccccc2)N2[C@H]1[C@@H](C(=O)Nc1nc3ccccc3s1)[C@]1(C(=O)Nc3ccccc31)[C@H]2c1ccc(O)cc1 | 0.143
11 | O=C1O[C@H](c2ccccc2)[C@H](c2ccccc2)N2[C@H]1[C@@H](C(=O)O)[C@]1(C(=O)Nc3ccc(C#CC4=CCCCC4)cc31)[C@H]2c1ccc(OCCO)cc1 | 0.813
12 | CC=CC(O)C1C=CC2C(=O)N(c3ccccc3)C(=O)C2N1Nc1ccc(C(C)C)cc1 (configuration not stated) | 0.766
13 | O=C1OCCC=C[C@H]2OC34C=CCN(Cc5ccccc5)C(=O)[C@H]3N(CCCCCO)C(=O)[C@@H]4C12 (some centres not stated) | -0.0335
14 | COCCOC(=O)N1C(=O)[C@@]2(c3cc(C#CCNC(N)=O)ccc31)[C@H](c1ccc(O)cc1)N1[C@H](c3ccccc3)[C@H](c3ccccc3)OC(=O)[C@H]1[C@@H]2C(=O)Nc1nc2ccccc2s1 | -0.132
15 | O=C1O[C@H](c2ccccc2)[C@H](c2ccccc2)N2[C@H]1[C@@H](C(=O)O)[C@]1(C(=O)Nc3ccc(C#CC4(O)CCCCCC4)cc31)[C@H]2c1ccc(OCCO)cc1 | 0.599
16 | O=C1OCCC=C[C@H]2OC34C=CCN(c5ccc6ccccc6c5)C(=O)[C@H]3N(CCCCCO)C(=O)[C@@H]4C12 (some centres not stated) | 0.385
17 | Cc1ccc(S[C@]2(C(=O)NC3CC3)CC(=O)N(C3CCCCC3)[C@@H]2c2ccc(CO)cc2I)cc1 | 0.784
18 | COc1cc2c(cc1O)C(C)N(Cc1cccc(OC(F)(F)F)c1)CC2 (configuration not stated) | 0.907
19 | COc1ccc(C#Cc2ccc3c(c2)[C@]2(C(=O)N3)[C@H](c3ccc(O)cc3)N3[C@H](c4ccccc4)[C@H](c4ccccc4)OC(=O)[C@H]3[C@@H]2C(=O)N2CCCCCCC2)cc1 | 0.644
20 | COC(=O)[C@@]1(Cc2ccccc2)[C@H]2c3cc(C(=O)N(C)C)n(Cc4cc(C)n(C)n4)c3C[C@H]2CN1C(=O)c1ccccc1 | 0.635
21 | C=CC(COC(C)=O)NS(=O)(=O)c1ccc(Br)cc1 (configuration not stated) | 0.231
22 | COC(=O)c1c(CC[C@@H](CO)NC(=O)N[C@@H](Cc2ccccc2)Cn2cc(C3(O)CCCCC3)nn2)oc(C(C)=O)c1C(=O)OC | 0.536
23 | COC(=O)C(CC#Cc1ccc2c(c1)[C@]1(C(=O)N2)[C@H](C(=O)NC[C@H](O)c2ccccc2)[C@H]2C(=O)O[C@H](c3ccccc3)[C@H](c3ccccc3)N2[C@@H]1c1ccc(OCCO)cc1)C(=O)OC | 0.736
24 | C=CCC(OC(C)=O)[C@@H]1[C@@H](N(Cc2ccc(-c3cccc(C(F)(F)F)c3)o2)C(=O)c2ccc(C)cc2)c2cc(OCCCO)ccc2N1C(=O)c1ccc(-c2ccccc2)cc1 (some centres not stated) | 0.0783
25 | COc1cccc(C(=O)O[C@H]2CC[C@]3(C)C4=C(CCC3C2(C)C)[C@]2(C)CC[C@H]([C@H](C)CCCC(C)C)[C@@]2(C)CC4)c1 (some centres not stated) | -0.519
26 | CN(C)C(=O)[C@@]1(CCC(=O)OC(C)(C)C)N=C(c2ccc(OCCCO)cc2)O[C@H]1c1ccccc1 | 0.909
27 | O=C1OCCC/C=C\[C@H]2OC34C=CCN(Cn5nnc6ccccc65)C(=O)[C@H]3N(CCCCCO)C(=O)[C@@H]4C12 (some centres not stated) | 0.545
